The full ranking holds about 35,000 sequences; the median of “fluorescence intensity (a.u.)” is about 10,000, and the highest 2% start at about 52,000. The sample holds the highest values, similar sequences and a random draw of the others, so the mix is not that of the screen.

This assay addresses T1, OsWOX13 (Oryza sativa, UniProt Q5QMM3 1-267).
T1 sequence: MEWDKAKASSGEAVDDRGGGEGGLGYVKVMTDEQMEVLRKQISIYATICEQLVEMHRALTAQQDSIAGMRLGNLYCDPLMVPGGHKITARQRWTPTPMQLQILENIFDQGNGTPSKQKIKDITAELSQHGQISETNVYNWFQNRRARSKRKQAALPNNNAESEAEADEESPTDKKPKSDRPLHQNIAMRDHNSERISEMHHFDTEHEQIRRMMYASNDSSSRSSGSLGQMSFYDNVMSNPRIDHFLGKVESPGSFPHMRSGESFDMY
Briefly: protein-binding microarray (RPBM); PBS, 2% BSA, 51.3 ng/ul salmon testes DNA, 50 uM zinc acetate, 200 nM TF, 25 C, 1 h; high values mean tight binding. The following applies: protein: recombinant; tags: N-terminal polyhistidine and DsRed monomer fusion (pET32a); label: CyDye5-dUTP incorporated in the synthesized complementary strand; 3' TTTTT single-stranded linker to array surface; dsDNA, one strand shown. The method, boiled down: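 Transcription factors were each fused at the N-terminus to a polyhistidine tag plus DsRed and expressed in E. coli BL21-CodonPlus before Ni–NTA purification. Binding to a double-stranded custom Agilent array was carried out with 200 nM protein at 25 °C for 1 h in PBS, 2% BSA, salmon testes DNA and 50 µM zinc acetate. The binding signal is per-feature fluorescence intensity, in arbitrary units, on an Axon 4000B scanner.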
Turning to “ACATCTAATTTGAAATGGATGTAGTATATTCTAATTGCATCGGAGTCACCTAGTGCAG”, the binding signal is 17000 fluorescence intensity (a.u.).
The result for “GGCGCACTGATTGTTCATGATTGATGCAGTGATCCGGGCACGGAGTCACCTAGTGCAG” reads 59600 fluorescence intensity (a.u.); that for “CTATACAACAAATCATTAATTAGGCTCAAAAGAAAGAAAGCGGAGTCACCTAGTGCAG”, 11100 fluorescence intensity (a.u.); that for “ATTTAATAGTATTAAACGTAGATTACTGATAAAACCTATTCGGAGTCACCTAGTGCAG”, 4260 fluorescence intensity (a.u.).
The result for “ACTATTAATGTGAACTGATATGATACATTTTAGAGCTAGCCGGAGTCACCTAGTGCAG” reads 6440 fluorescence intensity (a.u.); that for “ACATATCTTAAGATTGATGAAGTCACCACGAACGCCTCGCCGGAGTCACCTAGTGCAG”, 11700 fluorescence intensity (a.u.).
Next, “ATGGATATAAATTGATGAGTACAGTCCTGAGAACTGCAAGCGGAGTCACCTAGTGCAG”: 32600 fluorescence intensity (a.u.); “TCAAATACTGCTGATTATACATACCCACATGTGTTGAATGCGGAGTCACCTAGTGCAG”: 3580 fluorescence intensity (a.u.); “CCTAATTTGCGTGATTGGATTGGTTGGTTGTGTTGTAATGCGGAGTCACCTAGTGCAG”: 65000 fluorescence intensity (a.u.).
Regarding “CATCTTTGACCGGTTAAATTAGATCCTGTTCTAGATGAGGCGGAGTCACCTAGTGCAG”, the binding signal was 3480 fluorescence intensity (a.u.).
The result for “ATTTTGAAATTTTAATTTTAAAATTACATTTTGGGACAAACGGAGTCACCTAGTGCAG” reads 8130 fluorescence intensity (a.u.); that for “TGTTGGTGCTGTGATTAATTGGTAATCTGCTTTTACAAGCCGGAGTCACCTAGTGCAG”, 19800 fluorescence intensity (a.u.).
Consider “ATACTGTCATCAATTGATTACTCTGACCGTCGATCACACACGGAGTCACCTAGTGCAG”, for which the binding signal was 34100 fluorescence intensity (a.u.).
Next, “AATAGATTGATTGATTGATTGAATAATATAGATAGATTGACGGAGTCACCTAGTGCAG”: 64400 fluorescence intensity (a.u.); “TCGAAAGTAATTAGTACTAGATTGATTGTCAGTTCAGTCTCGGAGTCACCTAGTGCAG”: 53100 fluorescence intensity (a.u.); “TTATCGAACATACTAATTGACTCTCAGGGAGTCAAGGATCCGGAGTCACCTAGTGCAG”: 7680 fluorescence intensity (a.u.).
For the sequence “TAATGGTTTTCAGACAAATGGATAATTAAGCTGATAGCGACGGAGTCACCTAGTGCAG”, the binding signal is 65400 fluorescence intensity (a.u.).
The result for “AATTAATTATCATCATTACCGCAAATTCTCAAAAGTCAGGCGGAGTCACCTAGTGCAG” reads 41200 fluorescence intensity (a.u.); that for “TCCTGTAACAGAATTGGAAAACCCAATCTGGCGACGGCTGCGGAGTCACCTAGTGCAG”, 9790 fluorescence intensity (a.u.); that for “TGAGGAGCAATTAATGAGTTTGATGGACAGAGATAATAGCCGGAGTCACCTAGTGCAG”, 9490 fluorescence intensity (a.u.).
As for “TAATTGATGTAATTTAAATTATTCTTGGTCTTAGTGTATACGGAGTCACCTAGTGCAG”, the binding signal was 54800 fluorescence intensity (a.u.).
Next, “TTCGATCCTGACTGGAATTGGATGCCTAGTTTGCCTTGCCCGGAGTCACCTAGTGCAG”: 4190 fluorescence intensity (a.u.); “CAAAATTGAAAACTTCTTATTTGAAATTCAAAACTTTCAACGGAGTCACCTAGTGCAG”: 10200 fluorescence intensity (a.u.).
Consider “TCTAAATTTTCATGACATGGTACCATACTACAAATCCATCCGGAGTCACCTAGTGCAG”, for which the binding signal is 9500 fluorescence intensity (a.u.).
In the case of “TTCAAATTAAGCTGCTTTAGATTATAATCTGAAGCTGGGCCGGAGTCACCTAGTGCAG”, the binding signal was 17800 fluorescence intensity (a.u.).
The result for “ATTTTCTCAATTTATCTCACTCATATAAACTCCAAATTGGCGGAGTCACCTAGTGCAG” reads 6170 fluorescence intensity (a.u.); that for “TGTCGTCAAAATTTGATGGAATTCACACGAATTTAGCAACCGGAGTCACCTAGTGCAG”, 5150 fluorescence intensity (a.u.).
Next, “TTGATTGAAATTGGAGATGATGTGACTGAAAAGTTGTGTGCGGAGTCACCTAGTGCAG”: 41800 fluorescence intensity (a.u.).
In the case of “TTAATTGATTCCATGAAGGTATAATGATACTTTTATGGTACGGAGTCACCTAGTGCAG”, the binding signal was 65000 fluorescence intensity (a.u.).
The result for “TCTGTTGATGAATGGATTGATTGATGGATGGATGGATGGTCGGAGTCACCTAGTGCAG” reads 64100 fluorescence intensity (a.u.); that for “AAGTGTTTGTAATTACTAAAATTTTGACATGAATTCAAATCGGAGTCACCTAGTGCAG”, 8700 fluorescence intensity (a.u.).
For the sequence “TTTGCTAGATTGGAGCAAATCGCATATTCTTAACCCCACCCGGAGTCACCTAGTGCAG”, the binding signal is 21600 fluorescence intensity (a.u.).
For “ATGGGAGGTGAGATTGGGATTGGGAAATAAATGAATGGCTCGGAGTCACCTAGTGCAG”, the binding signal was 5250 fluorescence intensity (a.u.).
Regarding “GATGATTGACTTATTATGCTATAATAATATGCTGAATGAACGGAGTCACCTAGTGCAG”, the binding signal was 40600 fluorescence intensity (a.u.).
Next, “CTGCCTGTAAATTTCTGTGATTTGATGTTTGCCTCTGTTGCGGAGTCACCTAGTGCAG”: 11300 fluorescence intensity (a.u.); “AAAACAGAAAATAGCCAGTCAACCAAACAGTTGTCTTGACCGGAGTCACCTAGTGCAG”: 6230 fluorescence intensity (a.u.).
The result for “TATTTAAATTCAAATTGAAATTCAAATTTAAATCGGATATCGGAGTCACCTAGTGCAG” reads 16800 fluorescence intensity (a.u.).
The result for “ATGTTCTTAGATTGATTAAGATTGTCAATTGATTACTCCACGGAGTCACCTAGTGCAG” reads 60500 fluorescence intensity (a.u.); that for “ATTGACAAGATAGATTGTTGCCCAATTTTCGAAGATGCTCCGGAGTCACCTAGTGCAG”, 42000 fluorescence intensity (a.u.); that for “CCATGATTTGACAATGTGATGCTACAGTAAACATTTGCTACGGAGTCACCTAGTGCAG”, 42800 fluorescence intensity (a.u.).
Take “TTCGTGATTTATATAAAACATTCCCATGTTGAAACCCTAACGGAGTCACCTAGTGCAG”: the binding signal is 15400 fluorescence intensity (a.u.).
Take “TTCCTTTGATTGATCATGAGGTGGGCTGGGGCTGAGATGGCGGAGTCACCTAGTGCAG”: the binding signal is 59400 fluorescence intensity (a.u.).
The result for “CAGTGTGATTTAAGAATTTTCAACTGTAAAAGAATAGGAGCGGAGTCACCTAGTGCAG” reads 10000 fluorescence intensity (a.u.).
